Bioassay records (PubChem)
In the library only some 21% were active in any assay of this set; here they are far more common.
Cycloheximide cs: Cycloheximide Counterscreen for Small Molecule Inhibitors of Shiga Toxin. cell reporter, cycloheximide protein synthesis inhibition counterscreen. max response, %. 12% of 300,000 active. AID 2314, 2010; in the data active = max response mostly above about 13%, no sharp cut-off; inactive = mostly below about 14%; also: read at 38.3 µM for the half of the compounds with a filed dose
Pf growth 48h: Primary qHTS for delayed death inhibitors of the malarial parasite plastid, 48 hour incubation; AID 504832, 2011; P. falciparum luciferase growth in erythrocytes, 48 h; 5.9% of 310,000 active; Potency, µM (series often up to 28.7 µM), actives largely listed as inhibitors
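A one-generation exposure of luciferase-tagged malaria parasites in RPMI 1640/Albumax erythrocyte culture, 37 C and 5% CO2. Inhibition is inferred from decreased luminescence after adding detection reagent.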
NS1 function inh: qHTS Assay for Inhibitors of Influenza NS1 Protein Function. 0.4% of 270,000 active. AID 2326, 2010. Potency, µM (highest dose often 46.1 µM); calls by dose curve; also: actives are rising curves; nearly all actives have a fitted effect of over 50% in size
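Read-out: OD600 growth recovery of NS1-expressing budding yeast. Cells grown overnight at 30C in -URA glucose medium, washed, resuspended and diluted 1:100 in 2% galactose assay medium, pH 6.0. Same strain lacking NS1 served as positive control.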
Sm TGR inh: qHTS Assay for the Inhibitors of Schistosoma Mansoni Peroxiredoxins; Schistosoma mansoni thioredoxin glutathione reductase (TGR), Q962Y6; purified TGR, DTNB reduction, TNB absorbance 405 nm; Potency, µM (highest dose often 114 µM), usual class: inhibitors; 3% of 360,000 active; also: nearly all actives have a fitted effect of over 60% in size
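First, TGR (20 nM dispensed) and NADPH were mixed with compound. Second, a 15 min room-temperature incubation followed. Third, further NADPH and then DTNB were added to start the reaction. Finally, TNB absorbance was monitored kinetically.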
Shiga toxin inh: A qHTS for Small Molecule Inhibitors of Shiga Toxin. Vero cells, Shiga toxin protein synthesis inhibition reporter. inhibition, % at 38.7 µM. 9.2% of 290,000 active. AID 2315, 2010; in the data active = inhibition mostly above about 28%, no sharp cut-off; inactive = mostly below about 43%
Pf growth 96h: Primary qHTS for delayed death inhibitors of the malarial parasite plastid, 96 hour incubation; AID 504834, 2011; 6.9% of 320,000 active; P. falciparum luciferase reporter growth, 96 h; Potency, µM (series often up to 28.7 µM), actives largely listed as inhibitors
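Readout is luminescence from an integrated firefly luciferase in P. falciparum. Red cells, 2% hematocrit and 0.05% parasitemia final, were cultured with compound through two parasite generations (96 hours) at 37 C, 5% CO2.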
A number is an active result; - = inactive; ? = inconclusive; . = no result given; [ ] = another dose, or the depositor's remark. Unless noted, calls follow the shape of the dose curve; as a rule, active = well fitted curve in the direction sought with a large enough effect; inconclusive = small, poorly fitted or top-dose-only effect, or another doubt; inactive = no such curve, though single readings can be large; an effect the other way counts as inactive or inconclusive.

SMILES | Cycloheximide cs | Pf growth 48h | NS1 function inh | Sm TGR inh | Shiga toxin inh | Pf growth 96h
CCOC(=O)c1c[nH]c2c(Cl)ccc(Cl)c2c1=O | - | - | - | - | - | -
CCOc1cnn(-c2cc(Oc3ccc(C)cc3)ncn2)c(=O)c1Cl | - | . | - | - | - | ?
O=C1NCC(COc2ccc(Cl)cc2)O1 (stereo unspecified) | - | - | . | - | - | -
O=C(NCCc1ccccc1)c1cnc2ccccn2c1=O | 41 | - | - | - | 57 | -
Cc1cccc(N2C(=O)CN(Cc3sccc3C)C2=S)c1 | - | ? | - | - | - | -
c1ccc(N2CCN(c3ncnc4c3nc3n4CCCCC3)CC2)cc1 | . | . | . | - | . | .
Cc1cc2ccc3ccccc3c2cc1CN(C)C | 33 | - | - | - | 60 | ?
COc1ccc(S(=O)(=O)N2CCC(N3CCN(Cc4ccc(F)cc4)C(=O)C3=O)CC2)cc1 | . | . | . | - | . | .
CC1=NN(c2ccccc2)C(=O)/C1=C\c1ccc(Oc2ccc([N+](=O)[O-])cc2[N+](=O)[O-])cc1 | - | - | - | 12.6µM | - | -
COc1cc(C2Nc3ccccc3C(=O)N2c2ccccc2)ccc1O (stereo unspecified) | 46.5 | - | - | - | 122.6 | .
CCOc1ccc(-c2nnc(SCC(=O)Nc3ccc(C)cc3Cl)o2)cc1 | . | . | . | 17.8µM | . | .
COc1ccc(-n2c(Cc3cccn3C)nnc2SCC(=O)Nc2ccccc2OC)cc1 | - | 13.1µM | - | - | - | ?
COc1ccc(N=C2SC(C(=O)Nc3ccc(C(=O)O)cc3)CC(=O)N2Cc2cccs2)cc1 (stereo unspecified) | - | ? | - | - | - | 7.38µM
CCOc1cc(C2Nc3cccc4cccc(c34)N2)ccc1O | - | . | - | 11µM | - | -
O=C(/C(=C\c1ccccc1)c1nc2ccccc2[nH]1)c1ccc(Cl)cc1 | 19 | ? | - | - | 21 | ?
COc1ccccc1/C=C/C(=O)Oc1cccc2cccnc12 | - | - | - | - | - | -
CC(=O)Nc1ccc(C(=O)OCc2ccc(Br)cc2)cc1 | - | ? | - | - | - | -
CC(=O)c1ccc(-n2c(SCC(=O)c3c[nH]c4ccccc34)nc3ccccc3c2=O)cc1 | - | 12µM | ? | ? | - | ?
CC(Oc1ccc(F)cc1)C(=O)Nc1cc(S(=O)(=O)N2CCOCC2)ccc1N1CCCCC1 (stereo unspecified) | . | 4.65µM | . | - | . | 3.29µM
Cc1ccc2nc(N3C(=O)C(O)=C(C(=O)c4ccco4)C3c3ccc(C)o3)sc2c1 (stereo unspecified) | 31 | - | - | 32µM | 80 | 5.2µM
CCOc1ncccc1C(=O)NCCCSc1ccccc1 | - | - | - | - | - | -
S=C(NCCc1ccncc1)Nc1cccc2ccccc12 | - | - | - | 14µM | - | -
CCOc1ccc(CCNC(=O)Cn2ncn3nc(-c4ccc(OC)cc4)cc3c2=O)cc1 | - | - | - | - | - | -
CC1CCCN(CCCNC(=O)C2CCN(S(=O)(=O)N3CCC4(CC3)OCCO4)CC2)C1 (stereo unspecified) | - | - | - | - | - | -
CCOC(=O)N1CCN(C(=O)CNC(=O)c2ccc(Br)o2)CC1 | - | - | - | - | - | -
SMILES | Cycloheximide cs | Pf growth 48h | NS1 function inh | Sm TGR inh | Shiga toxin inh | Pf growth 96h
O=C(NCCCN1CCN(CCCNC(=O)c2cc([N+](=O)[O-])ccc2Cl)CC1)c1cc([N+](=O)[O-])ccc1Cl | - | 4.7µM | - | - | - | ?
CC(=O)Nc1ccccc1C(=O)OCC(=O)c1ccccc1Cl | 24 | - | - | - | 53 | -
Cc1ccc(NC(=O)c2ccc3[nH]c(=O)c(=O)[nH]c3c2)nc1 | - | - | - | - | - | -
C[C@@]12C(=O)Nc3cc(F)ccc3C(=O)N1[C@H]1c3ccccc3OC[C@@H]1[C@@H]2c1ccccc1 | . | ? | . | - | . | ?
COC(=O)c1ccc(C(=O)NCCCCO)cc1 | - | - | . | - | - | ?
COCC(C)n1c(C)cc(C(=O)COc2ccc(N(C)S(=O)(=O)c3ccc(NC(C)=O)cc3)cc2)c1C (stereo unspecified) | . | 4.7µM | . | - | . | 1.3µM
Cc1ccn2c(Nc3ccc4c(c3)OCO4)c(-c3ccco3)nc2c1 | . | . | . | - | . | .
CC(=O)COc1ccc2c3c(c(=O)oc2c1)CCCC3 | 17.0 | - | - | - | - | .
